From PubChem BioAssay (Tox21)
Several values for one entry are separate records, joined by “and”; a condition that tells them apart may be missing. Equal values may be shown once. Inconclusive results are not listed. Entries that show only a call come without a potency. Where a structure was tested more than once in an assay, its records may differ in their call. Activity calls are given as the source filed them. Unless noted, calls come from the whole dose curve; as a rule, active = well fitted curve in the direction sought with a large enough effect in the repeat runs; inconclusive = weak or mixed curves; inactive = no such curve, though single readings can be large; an effect the other way counts as inactive or inconclusive.

Key:
[1] = A CellTox Green Cytotoxicity Assay to monitor cytotoxicity in HepG2 cells - 8 hour (AID 1224890); note: nearly all actives have a fitted effect of over 45% in size
How it was run: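 HepG2 cells were seeded together with the CellTox Green dye at 600 cells/well, left 5 h at 37 C/5% CO2, then given compounds in DMSO. Fluorescence from dye bound to dead-cell DNA was read repeatedly over 40 h of treatment at 37 C.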

[2] = qHTS assay to identify small molecule antagonists of the estrogen receptor alpha (ER-alpha) signaling pathway using the BG1 cell line in the presence of 0.1 nM 17-beta-estradiol - cell viability counter screen (AID 1259241); note: nearly all actives have a fitted effect of over 40% in size; note: potency is the fitted concentration of half-maximal effect
How it was run: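 Live-cell protease activity (CellTiter-Fluor fluorescence, 30 min) was read in the same wells after VM7Luc4E2 cells had been exposed to compounds with 0.1 nM 17beta-estradiol for 22 hr at 37C.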

[3] = qHTS assay to identify small molecule antagonists of the androgen receptor (AR) signaling pathway using the MDA cell line in the presence of 0.5 nM R1881 - cell viability counter screen (AID 1259242); note: nearly all actives have a fitted effect of over 45% in size; note: potency is the fitted concentration of half-maximal effect
How it was run: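 MDA-kb2 cells (human breast carcinoma, stably carrying MMTV-luciferase reporter) were exposed to compounds with 0.5 nM R1881 (final) for 16 hr at 37C, 0% CO2; viability then read as live-cell protease fluorescence (CellTiter-Fluor, 30 min) in the same wells.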

[4] = biological target: Estrogen receptor (Homo sapiens) (UniProt P03372); assay: qHTS assay to identify small molecule antagonists of the estrogen receptor alpha (ER-alpha) signaling pathway using the BG1 cell line in the presence of 0.1 nM 17-beta-estradiol (AID 1259244); note: nearly all actives have a fitted effect of over 50% in size
How it was run: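 VM7Luc4E2 cells (endogenous full-length ER-alpha, stable 4xERE-luciferase) were grown 5 days in phenol red-free medium with charcoal-stripped FBS, then exposed 22 h at 37C to compounds plus 0.1 nM (final) 17beta-estradiol; ONE-Glo luminescence read-out.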

[5] = qHTS assay to identify small molecule phospholipidosis (PLD) inducers (AID 1259344; active = well fitted curve in the direction sought with a large enough effect; an effect the other way counts as inactive or inconclusive)
How it was run: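 HepG2 cells on collagen I, attached 4 h at 37 C, were co-treated with compound and LipidTOX Red dye for 24 h at 37 C, then fixed with paraformaldehyde plus Hoechst 33342 and imaged by high-content microscopy for phospholipid accumulation.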

[6] = qHTS assay to identify small molecule HDAC inhibitors (AID 1259364); note: nearly all actives have a fitted effect of over 45% in size; note: potency is the fitted concentration of half-maximal effect
How it was run: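 Wild-type HCT-116 cells were plated overnight, exposed to compounds for 2 h at 37 °C, then given HDAC-Glo class I/II luminogenic reagent for 30 min at room temperature before luminescence was read.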

[7] = qHTS assay to identify small molecule HDAC inhibitors - cell viability counter screen (AID 1259365); note: series mostly up to about 92 µM; nearly all actives have a fitted effect of over 50% in size
How it was run: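 HCT-116 (wild type), 1,500 cells/well, overnight 37C/5% CO2; compound in DMSO 2hr; CellTiter-Glo 30min RT; luminescence read.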

[8] = qHTS assay to identify small molecule agonists of the sonic hedgehog signaling (Shh) pathway - cell viability counter screen (AID 1259366); note: nearly all actives have a fitted effect of over 50% in size; note: potency is the fitted concentration of half-maximal effect
How it was run: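 CellTiter-Fluor fluorescence read-out, 1 hr at 37C, added after 23hr compound exposure. Cells: 3T3 Gli1-Luc, an NIH/3T3 clone with stably integrated Gli1-Luc reporter, plated 4hr before compound.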

[9] = qHTS assay to identify small molecule antagonists of the sonic hedgehog signaling (Shh) pathway - cell viability counter screen (AID 1259367); note: nearly all actives have a fitted effect of over 55% in size; note: potency is the fitted concentration of half-maximal effect
How it was run: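 NIH/3T3-derived Gli1-Luc reporter cells (2,000 per well) rested 4 hr at 37 C, then received DMSO compounds plus conditioned medium. After 23 hr of treatment, CellTiter-Fluor was added for 1 hr at 37C and fluorescence read.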

[10] = qHTS assay to identify small molecule agonists of the sonic hedgehog signaling (Shh) pathway (AID 1259368; calls by dose curve; note: series mostly up to about 92 µM; nearly all actives have a fitted effect of over 15% in size)
How it was run: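 NIH/3T3-derived 3T3Gli1-Luc cells carrying a stably integrated Gli1 response element–firefly luciferase reporter were plated, left 4 hr at 37 C, then given compounds in DMSO for 24 hr. Luminescence was read 30 min after adding luciferase reagent.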

[11] = qHTS assay to identify small molecule antagonists of the sonic hedgehog signaling (Shh) pathway (AID 1259369; calls by dose curve; note: nearly all actives have a fitted effect of over 45% in size; note: potency is the fitted concentration of half-maximal effect)
How it was run: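 NIH/3T3-derived 3T3Gli1-Luc cells with stably integrated Gli1-Luc reporter were preincubated 4hr at 37 C, then given compounds in DMSO plus Shh conditioned medium and incubated 24hr. Firefly luciferase luminescence read after 30min reagent at room temperature.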

[12] = biological target: Estrogen receptor beta (Homo sapiens) (UniProt Q92731); assay: qHTS assay to identify small molecule antagonists of the estrogen receptor beta (ER-beta) signaling pathway (AID 1259378; active = well fitted inhibition curve with a large enough effect in the signal ratio in the repeat runs, not every such curve was filed as active; the % refers to the signal ratio)
How it was run: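 ER-beta-UAS-bla HEK293T (GripTite) cells in 2% charcoal-stripped FBS medium were preincubated 6 hr at 37C, dosed with compound, then stimulated with 1 nM E2 (final) for 16 hr; beta-lactamase reporter read by B/G FRET fluorescence after 2 hr substrate loading.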

[13] = qHTS assay to identify small molecule agonists of the androgen receptor (AR) signaling pathway in the presence of an antagonist - cell viability counter screen (AID 1259379); note: series mostly up to about 92 µM; nearly all actives have a fitted effect of over 25% in size
How it was run: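 MDA-kb2 human breast carcinoma cells (stable MMTV-luciferase, AR/GR responsive) were seeded 3,000 cells/well, pre-incubated 5 hr at 37C without CO2, then given 3.0uM nilutamide and compounds at 15 concentrations for 16 hr. Viability was read by CellTiter-Fluor fluorescence.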

[14] = qHTS assay to identify small molecule agonists of the estrogen receptor beta (ER-beta) signaling pathway - cell viability counter screen (AID 1259380); note: nearly all actives have a fitted effect of over 30% in size; note: potency is the fitted concentration of half-maximal effect
How it was run: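 ER-beta-UAS-bla HEK293T cells in medium with 2% charcoal-stripped FBS were preincubated 6 hr at 37C, dosed with compound in DMSO for 16 hr, then after the bla read, CellTiter-Glo was added for 30 min at room temperature; luminescence recorded.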

[15] = qHTS assay to identify small molecule antagonists of the estrogen receptor beta (ER-beta) signaling pathway - cell viability counter screen (AID 1259382); note: nearly all actives have a fitted effect of over 55% in size; note: potency is the fitted concentration of half-maximal effect
How it was run: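 ER-beta-UAS-bla HEK293T cells (2,000/well, 2% charcoal-stripped FBS) were pre-incubated 6 hr at 37C, then given compound plus 1nM final 17-beta-estradiol for 16 hr. Viability was read in the same wells by CellTiter-Glo luminescence after 30 min at room temperature.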

[16] = qHTS assay to identify small molecule agonists or antagonists of the thyroid stimulating hormone receptor (TSHR) signaling pathway - wild type cell line counter screen (AID 1259384; calls by dose curve)
How it was run: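 Wild-type HEK293 cells were plated 18 h at 37 C/5% CO2, pin-dosed with compound plus Ro20-1724 medium, held 30 min at room temperature, then given cAMP-d2 and anti-cAMP-cryptate; fluorescence was read after 1 h. Fifteen concentrations, triplicate.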

[17] = biological target: Androgen receptor (Homo sapiens) (UniProt P10275); assay: qHTS assay to identify small molecule antagonists of the androgen receptor (AR) signaling pathway using the MDA cell line in the presence of 0.5 nM R1881 (AID 1259243); note: nearly all actives have a fitted effect of over 50% in size
How it was run: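 MDA-kb2 human breast carcinoma cells carrying an MMTV-luciferase reporter (AR- and GR-responsive) were plated, rested 5 hr at 37C, dosed with compounds, then stimulated with 0.5 nM R1881 (final) for 16 hr; luminescence was read after ONE-Glo.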

[18] = biological target: Androgen receptor (Homo sapiens) (UniProt P10275); assay: qHTS assay to identify small molecule agonists of the androgen receptor (AR) signaling pathway in the presence of an antagonist (AID 1259381; calls by dose curve; note: nearly all actives have a fitted effect of over 15% in size)
How it was run: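 MDA-kb2 human breast carcinoma cells carrying an MMTV-luciferase reporter (AR- and GR-responsive) were treated with compounds at 15 concentrations plus 3.0uM final nilutamide for 16hr at 37C without CO2; luminescence was read after ONE-Glo addition.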

[19] = biological target: Estrogen receptor (Homo sapiens) (UniProt P03372); assay: qHTS assay to identify small molecule agonists of the estrogen receptor alpha (ER-alpha) signaling pathway in the presence of an antagonist (AID 1259383; calls by dose curve; note: top concentration of the series differs between compounds; nearly all actives have a fitted effect of over 15% in size)
How it was run: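 VM7Luc4E2 cells (endogenous full-length ER-alpha, 4×ERE-luciferase) were precultured 5 days in phenol red-free medium with 10% charcoal-stripped FBS, given 10.0nM ICI-182,780 (final), then treated with compounds at 15 concentrations for 22hr at 37C; luminescence read with ONE-Glo.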

[20] = biological target: Estrogen receptor beta (Homo sapiens) (UniProt Q92731); assay: qHTS assay to identify small molecule agonists of the estrogen receptor beta (ER-beta) signaling pathway (AID 1259377; active = well fitted activation curve with a large enough effect in the signal ratio in the repeat runs, not every such curve was filed as active; the % refers to the signal ratio)
How it was run: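 Beta-lactamase reporter readout: fluorescence of LiveBLAzer B/G FRET substrate after 2 h at room temperature, following 16 h compound treatment of ER-beta-UAS-bla HEK293T cells at 37C in 2% charcoal-stripped FBS medium.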

Estrogen receptor (Homo sapiens), sequence (P03372 whole entry, looked up): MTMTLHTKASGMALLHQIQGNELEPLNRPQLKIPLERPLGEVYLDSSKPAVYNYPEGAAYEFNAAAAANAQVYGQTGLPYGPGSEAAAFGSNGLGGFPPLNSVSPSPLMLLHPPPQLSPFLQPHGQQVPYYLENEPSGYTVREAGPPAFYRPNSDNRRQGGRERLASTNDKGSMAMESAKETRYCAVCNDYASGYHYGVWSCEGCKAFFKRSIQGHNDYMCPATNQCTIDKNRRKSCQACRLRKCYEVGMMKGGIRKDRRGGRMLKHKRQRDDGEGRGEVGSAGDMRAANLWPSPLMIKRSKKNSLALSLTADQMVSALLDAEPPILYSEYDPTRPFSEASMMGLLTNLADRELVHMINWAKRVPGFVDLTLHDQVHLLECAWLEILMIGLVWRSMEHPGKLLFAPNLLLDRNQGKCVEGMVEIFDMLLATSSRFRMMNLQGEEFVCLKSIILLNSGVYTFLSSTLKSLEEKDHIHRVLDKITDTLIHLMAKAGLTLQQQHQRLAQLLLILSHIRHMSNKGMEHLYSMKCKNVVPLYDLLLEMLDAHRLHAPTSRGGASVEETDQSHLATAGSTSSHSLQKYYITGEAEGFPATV
Androgen receptor (Homo sapiens), sequence (P10275 whole entry, looked up): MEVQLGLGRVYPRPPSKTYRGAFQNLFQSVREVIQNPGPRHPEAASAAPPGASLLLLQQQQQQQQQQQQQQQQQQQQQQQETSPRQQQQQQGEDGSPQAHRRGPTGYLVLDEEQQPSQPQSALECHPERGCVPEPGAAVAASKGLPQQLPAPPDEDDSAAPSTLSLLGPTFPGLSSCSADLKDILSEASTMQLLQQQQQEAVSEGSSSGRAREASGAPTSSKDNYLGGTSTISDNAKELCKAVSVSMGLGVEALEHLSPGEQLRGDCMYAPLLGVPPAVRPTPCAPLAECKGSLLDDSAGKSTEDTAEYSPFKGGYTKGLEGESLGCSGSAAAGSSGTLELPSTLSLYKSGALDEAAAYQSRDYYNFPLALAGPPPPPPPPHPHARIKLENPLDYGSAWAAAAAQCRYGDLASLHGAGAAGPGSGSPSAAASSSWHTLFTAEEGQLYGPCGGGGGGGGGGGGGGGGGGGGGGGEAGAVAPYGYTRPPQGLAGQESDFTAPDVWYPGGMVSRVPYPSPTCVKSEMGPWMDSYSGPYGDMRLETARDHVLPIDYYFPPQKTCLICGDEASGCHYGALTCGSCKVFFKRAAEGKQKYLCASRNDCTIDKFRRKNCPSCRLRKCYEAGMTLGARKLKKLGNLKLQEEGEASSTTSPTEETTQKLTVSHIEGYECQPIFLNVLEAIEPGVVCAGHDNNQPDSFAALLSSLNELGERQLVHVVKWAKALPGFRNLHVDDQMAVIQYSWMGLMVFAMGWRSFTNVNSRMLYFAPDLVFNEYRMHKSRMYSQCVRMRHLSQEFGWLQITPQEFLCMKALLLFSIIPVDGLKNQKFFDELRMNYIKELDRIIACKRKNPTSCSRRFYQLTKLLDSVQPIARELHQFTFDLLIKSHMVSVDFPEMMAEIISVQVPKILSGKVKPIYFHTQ
Estrogen receptor beta (Homo sapiens), sequence (Q92731 whole entry, looked up): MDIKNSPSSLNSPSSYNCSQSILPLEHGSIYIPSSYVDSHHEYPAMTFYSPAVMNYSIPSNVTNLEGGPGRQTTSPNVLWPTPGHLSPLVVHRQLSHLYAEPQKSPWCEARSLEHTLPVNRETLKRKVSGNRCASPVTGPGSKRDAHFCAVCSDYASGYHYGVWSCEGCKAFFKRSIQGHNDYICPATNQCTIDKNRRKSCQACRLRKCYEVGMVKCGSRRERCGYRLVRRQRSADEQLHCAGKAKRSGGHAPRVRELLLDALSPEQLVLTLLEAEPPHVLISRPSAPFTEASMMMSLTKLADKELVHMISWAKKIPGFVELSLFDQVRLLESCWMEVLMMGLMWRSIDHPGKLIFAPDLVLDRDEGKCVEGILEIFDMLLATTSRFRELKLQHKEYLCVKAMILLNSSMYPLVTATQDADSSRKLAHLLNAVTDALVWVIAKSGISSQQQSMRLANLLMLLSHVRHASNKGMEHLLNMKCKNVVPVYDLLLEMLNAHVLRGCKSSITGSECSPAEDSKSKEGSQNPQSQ

SMILES | Potency [1] | Potency [2] | Potency [3] | Potency [4] | Potency [5] | Potency [6] | outcome [7] | Potency [8] | Potency [9] | Potency [10] | Potency [11] | Potency [12] | Potency [13] | Potency [14] | Potency [15] | outcome [16] | Potency [17] | outcome [18] | Potency [19] | Potency [20]
Oc1ccc(O)cc1 | inactive | inactive | inactive | inactive | inactive | inactive | inactive | 10.8 µM (active) and 24.3 µM (active) and 26.6 µM (active) | 30.5 µM (active) and 54.5 µM (active) | inactive | 4.3 µM (active) and 2.17 µM (active) and 6.68 µM (active) | inactive | inactive | inactive | inactive | inactive | – | – | – | –
O=CCCCC=O | inactive | inactive | inactive | inactive | inactive | inactive | inactive | inactive | inactive | inactive | inactive | – | – | inactive | inactive | – | – | – | – | –
C#C[C@]1(O)CC[C@H]2[C@@H]3CCc4cc(OC)ccc4[C@H]3CC[C@@]21C | inactive | inactive | inactive | inactive | inactive | inactive | inactive | inactive | inactive | inactive | inactive | – | inactive | 21.7 µM (active) | – | inactive | – | – | – | –
CC(=O)Oc1ccccc1C(=O)Nc1ncc([N+](=O)[O-])s1 | inactive | 16.8 µM (active) | 11.1 µM (active) and 11.9 µM (active) | inactive | inactive | 197 nM (active) and 473 nM (active) | inactive | 22.1 µM (active) and 26.6 µM (active) | – | inactive | 9.88 µM (active) and 18.8 µM (active) | – | – | – | 22.1 µM (active) | inactive | – | – | – | –
OCCO | inactive | inactive | inactive | inactive | – | inactive | inactive | inactive | inactive | inactive | inactive | – | inactive | inactive | inactive | inactive | inactive | inactive | inactive | –
COC(=O)Nc1nc2ccc(S(=O)c3ccccc3)cc2[nH]1 (stereo unspecified) | inactive | inactive | inactive | inactive | inactive | inactive | inactive | inactive | inactive and 11.9 µM (active) | inactive | 2.37 µM (active) | – | inactive | – | inactive | – | – | – | inactive | –
C[C@]12CC[C@H]3[C@@H](CCC4=CC(=O)CC[C@@]43C)[C@@H]1CC[C@@H]2C(=O)CO | inactive | inactive | inactive | inactive | inactive | inactive | inactive | inactive | inactive | inactive | 15.4 µM (active) and inactive | inactive | – | – | inactive | – | – | – | inactive | inactive
